This passage reports inhibition results from ChEMBL document CHEMBL3433997, “St. Jude Leishmania screening dataset” (2016).

The target in this experiment is Glucose transporter (Leishmania mexicana) (UniProt O61059). Briefly: ST_JUDE_LEISH: Cytotoxicity at 2uM final concentration against transgenic Leishmania Mexicana promastigotes LmGT2 that are glucose transport deficient and complemented with the L. Mexicana glucose transporter 2. Activity is measured by DNA content using SYBR green in vitro. It counts as functional.
One may read the inhibition as the change of the read-out against control, counted positive when it falls. For the compound `COc1ccc2ncc(F)c(CCN3CC[C@@H](CNCc4nc5c(cc4C)SCC(=O)N5)C3)c2n1`, the inhibition amounted to 0.49%. Then `CCCCOc1ccc(/C=C/c2ccc(-c3c(C)[nH]c(C)c(Cl)c3=O)s2)cc1`, with -1.25%; and `Ic1cc(Nc2ncnc3ccsc23)ccc1OCc1ccccc1`, with 0.81%; and `O=C(Nc1cc(F)cc(-c2cccnc2)c1)c1ccc2c(=O)n(Cc3ccccc3)cnc2c1`, with -1.46%. Then `CC(CNc1nc(NCC(c2ccccc2)c2ccccc2)c2nc[nH]c2n1)c1ccccc1` (stereo not given), with 3.73%; and `CCOC(=O)C1CCN(CCCNC(=O)/C(=C/C=C/c2cc3cc(Cl)c(Cl)cc3[nH]2)OC)CC1`, with 0.42%; and `O=S(=O)(c1csc2ccccc12)N(CCC(O)(C(F)(F)F)C(F)(F)F)Cc1cccc(O)c1`, with -4.98%. Then `CCN(CC)CCCC(C)Nc1ccnc2ccc(-c3ccccc3)cc12` (stereo not given), with 1.04%.

Regarding `CN1CCC(C(=O)N(Cc2ccc(-c3ccc(CNCCc4ccc(S(C)(=O)=O)cc4)cn3)cc2)Cc2cccc(F)c2)CC1`, the inhibition turned out to be 0.97%. As for `CCOC(=O)c1cn(CC)c2cc(F)c(OC3CC4CCC3(C)C4(C)C)cc2c1=O` (stereo not given), the figure is -3.18%.

Turning to `CC(=NNc1nc2ccccc2s1)c1ccccn1`, the inhibition is 3.21%. Then `CC=CC(=O)N1CCN(c2nccc(-c3ccc(C(C)(C)C)cc3)n2)CC1`, with 7.85%; and `COc1cccc(OCC2CCCN(CCCCNC(=O)c3ccc(NC(=O)c4ccc(Cl)cc4)cc3)C2)c1` (stereo not given), with -1.92%. As for `Fc1cccc(COc2ccc(Nc3ncnc4ccc(C#C[C@H]5CCCN5)cc34)cc2Cl)c1`, the figure is 2.2%; as for `CC(C)CNCc1cccc(-c2cccc(CN(CCCN3CCN(C)CC3)C(=O)Nc3ccccc3)c2)c1`, 0.33%.
